Source: PubChem BioAssay
D2 PAM-1 = positive allosteric modulators of human D2 dopamine receptor; P14416; potentiation, % (concentration not given with the values); 360,000 tested, 0.23% active; AID 624464; DiscoveRx D2 beta-arrestin cells, luminescence, 90 min; 100% = 57 uM dopamine signal; in the data active = potentiation above about 50%
Target sequence (P14416 whole entry, looked up): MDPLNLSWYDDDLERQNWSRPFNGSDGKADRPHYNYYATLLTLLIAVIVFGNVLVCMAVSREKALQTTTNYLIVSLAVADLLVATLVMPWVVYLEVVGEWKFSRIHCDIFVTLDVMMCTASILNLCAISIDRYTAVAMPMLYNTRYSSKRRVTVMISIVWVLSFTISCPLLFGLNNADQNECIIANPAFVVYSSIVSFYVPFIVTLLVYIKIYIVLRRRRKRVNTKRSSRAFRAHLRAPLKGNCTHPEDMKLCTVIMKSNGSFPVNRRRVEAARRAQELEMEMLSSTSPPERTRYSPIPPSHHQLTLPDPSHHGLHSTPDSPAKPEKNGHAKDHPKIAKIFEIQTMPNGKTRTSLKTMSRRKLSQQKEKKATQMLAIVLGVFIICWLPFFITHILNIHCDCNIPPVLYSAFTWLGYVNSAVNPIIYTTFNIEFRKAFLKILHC
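PathHunter beta-arrestin assay in DiscoveRx D2 cells. Compounds were added with an EC20 of dopamine (50 nM final) for 90 min at 37 deg C. Luminescence was read 1 h after detection reagent, with 57 uM dopamine as the EC100 control.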
D2 antagonist = antagonists of human D2 dopamine receptor | P14416 | 340,000 tested, 2% active | inhibition, % at 10 µM | HEK293 TREx D2 cells, calcium flux, dopamine EC80 | AID 485344; in the data active = inhibition above about 30%; inactive = below that, where a call was filed; also: 0% is about no effect
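Antagonism is scored as inhibition of an EC80 dopamine-evoked calcium signal in a force-coupled, tetracycline-inducible HEK293 T-REx D2 line, with compound present 180 s before agonist.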
D2 ag-1 = D2 dopamine receptor (human) agonism; HEK293 T-REx D2 cells, calcium flux agonist mode; 340,000 tested, 0.53% active; P14416; AID 485358; activation, % at 2 µM;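 active = activation over 3 SD above normal in the single-dose calcium agonist read, cut at about 30% in these data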; also: 0% is about no effect
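Agonism is scored from calcium flux in a force-coupled, inducible HEK293 cell line expressing D2, read kinetically for 180 s after compound addition against dopamine controls.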
D2 ag-2 = activates the human D2 dopamine receptor; DiscoveRx PathHunter D2 beta-arrestin, luminescence, 90 min; 100% = 57 uM dopamine signal; 360,000 tested, 0.084% active; AID 624465; activation, % (concentration not given with the values); in the data active = activation above about 40%
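DiscoveRx PathHunter D2 beta-arrestin cells (2,100/well) attached overnight, then compound-stimulated 90 min at 37 C in HBSS/10 mM HEPES/0.1% Tween-20 buffer; beta-galactosidase complementation read by luminescence after 1 h at ambient temperature. Dopamine 57 uM final (EC100) as control.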
D2 PAM-2 = D2 dopamine receptor (human) potentiation; AID 485347; potentiation, % at 10 µM; HEK293 T-REx D2, calcium flux, EC20 dopamine potentiation; 340,000 tested, 0.34% active;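 active = potentiation over 3 SD above the plate norm, cut at about 30% in these data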; also: 0% is about no effect
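Calcium flux readout, no-wash dye, 1 read/s. Inducible HEK293 Trex D2 line, overnight 30 C. Compound alone 180 s (agonist flags), then EC20 dopamine, another 180 s to score potentiation.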
An asterisk follows results filed as active; . = no result given; ! = not confirmed by another sample. Rows were chosen to be rich in hits. Some 2.4% of all compounds tested hit in one or more screens of this group.

SMILES | D2 PAM-1 | D2 antagonist | D2 ag-1 | D2 ag-2 | D2 PAM-2
CSc1cccc(Nc2nc3c(S(=O)(=O)c4ccccc4)nnn3c3ccc(Cl)cc23)c1 | . | . | . | . | -3.1
Cc1ccc(C(=O)NCC(c2ccc3c(c2)OCO3)N2CCN(c3ccc(F)cc3)CC2)cc1 (configuration not stated) | . | . | -0.5 | . | -7.4
CCCC(=O)Nc1ccc(N2CCCCC2)cc1 | -2.9 | 6.0 | -0.8 | -3.1 | -9.3
Cc1ccccc1NC(=O)c1ccc(F)c(S(=O)(=O)N(C)C2CCCCC2)c1 | . | . | 0.5 | . | 4.4
Cc1ccc(CSC2=Nc3ccccc3C3=NC(CCC(=O)NCCc4ccccc4)C(=O)N23)cc1 (configuration not stated) | . | . | -0.1 | . | -1.0
CCc1ccc(N2CCN(CCNC(=O)Nc3ccccc3)CC2)cc1 | 10.2 | 73.5* | . | 7.6 | .
CN(Cc1nc(-c2ccc(Cl)cc2)no1)S(=O)(=O)c1ccccc1 | . | . | -0.6 | . | -2.0
Oc1ccc[n+](/C=C\c2ccccc2)c1 | -9.6 | 37.9* | 0.3 | 0.3 | 13.5
Cc1nc(SCC(=O)Nc2ccccc2C)cc(-c2ccccc2)n1 | . | . | . | . | -19.8
O=C(Nc1ccc(Cl)c(C(F)(F)F)c1)NC1CC2CCCC(C1)N2Cc1ccccc1 (configuration not stated) | -9.1 | 47.5* | 0.6 | -3.2 | .
CNC(=O)NC(=O)CN1C(=O)NC2(CCOc3ccccc32)C1=O (configuration not stated) | -5.0 | 31.2* | -0.9 | 0.3 | 19.2
CCOC(=O)C1CCN(CC(=O)Nc2c(C(=O)OC)[nH]c3ccccc23)CC1 | . | 48.8* | 35.2* | . | -8.1
COc1c(Br)cc(Br)cc1/C=N/NC(=O)c1cccnc1 | -1.3 | 90.1* | -0.9 | -1.1 | -17.2
Cc1c(NC2=C(Cl)C(=O)N(c3ccccc3)C2=O)c(=O)n(-c2ccccc2)n1C | -10.3 | 37.8* | 1.1 | -2.4 | 1.0
CN(C)CCN(Cc1cc2cc3c(cc2[nH]c1=O)OCCO3)C(=S)NCC1CCCO1 (configuration not stated) | 1.5 | 40.8* | 0.0 | 1.3 | -1.1
Cc1cccc2sc(NC(=O)C3CCCN(S(=O)(=O)c4cccc5nonc45)C3)nc12 (configuration not stated) | -11.2 | -8.7 | -1.7 | 3.4 | 39.2*
O=C(CCCN1CCC(O)(c2cccc(C(F)(F)F)c2)CC1)c1ccc(F)cc1 | -34.0 | 9.4 | 0.9 | -4.0 | 16.5
CCOC(=O)c1c(CN2CCOCC2)oc2ccc(OC)cc12 | -11.1 | -10.6 | 0.4 | -3.2 | 31.3*
CCCN1C(=O)CSC1=Nc1ccccc1 | -8.8 | 5.3 | 0.6 | 1.3 | 3.3
COc1cc(C(C)=O)ccc1OCC(O)CN1CCN(c2cc(C)cc(C)c2)CC1 (configuration not stated) | -4.2 | 57.9* | 1.4 | 3.8 | -30.3
O=C(NCCC1CCCCN1S(=O)(=O)c1ccccc1)C(=O)NCCN1CCOCC1 (configuration not stated) | -21.1 | -0.2 | 0.6 | -9.3 | -0.7
O=C(CCNS(=O)(=O)c1cccs1)NC1CCN(Cc2ccccc2)CC1 | -11.5 | 41.3* | 1.0 | -0.2 | -34.3
CCOC(=O)c1scc(-c2ccc(C)cc2)c1S(=O)(=O)Nc1cc(Cl)ccc1OC | . | . | -1.5 | . | 12.0
CCOC(CNC(=O)c1cc(C)nn1-c1ccccc1)OCC | -6.0 | 18.8 | 0.0 | 2.0 | 2.7
CCCCOc1ccc(C(=O)Nc2cccc(-c3nc4cccnc4s3)c2)cc1 | . | . | 2.1 | . | 5.1
SMILES | D2 PAM-1 | D2 antagonist | D2 ag-1 | D2 ag-2 | D2 PAM-2
O=C(CS(=O)c1ccc(C(F)(F)F)cc1[N+](=O)[O-])Oc1ccccc1 (configuration not stated) | 21.3 | -10.3 | 0.8 | 4.6 | 32.9*
CCCCCCCNC(=O)COc1ccc2c(c1)C(=O)CC(C)(C)O2 | -13.1 | 29.5 | -0.5 | -1.4 | 7.1
CCC(=O)Nc1cccc(NC(=O)CSc2nnc(C3CC3)n2C)c1 | 2.4 | 30.9* | 0.3 | -2.2 | 0.4
CCCCNc1c2c3c(cccc3n(C)c1=O)C(=O)c1ccccc1-2 | -5.6 | 11.1 | 92.8* | -0.2 | -12.1
Cc1ccc(OCCCCN2CCCC(C)C2)c([N+](=O)[O-])c1 (configuration not stated) | -23.3 | 90.8* | -0.8 | -1.2 | -30.2
CC(C)(C)C(=O)NC1CCN(C(=O)N2CCCC2)CC1 | 5.4 | 32.4* | 0.8 | 1.9 | .
COc1c(C)cc(S(=O)(=O)NCCc2c(C)[nH]c3ccccc23)c(C)c1C | . | . | 0.5 | . | -3.3
Cc1ccc2c(C)c(C(=O)N(Cc3ccc(N(C)C)cc3)Cc3ccco3)oc2c1C | . | . | -0.8 | . | 5.2
COc1cccc(NC(=O)N(Cc2c[nH]c3ccccc23)C2CCCCC2)c1 | . | . | 0.3 | . | 11.5
Cc1ccc(NC(=O)CCn2c(=O)c3cccn3c3ccccc32)c(Cl)c1 | . | . | 1.1 | . | 11.5
CC(=O)c1cccc(NC(=O)c2ccc3nc(C(C)C)oc3c2)c1 | . | . | 0.5 | . | 0.9
CCCCOc1ccc(C2=NC(c3ccncc3)=Nc3ccc(Br)cc3N2)cc1 | . | . | -0.7 | . | -1.3
CCN1C(=O)/C(=C/C=C2/Sc3ccc4ccccc4c3N2CCO)SC1=S | -4.3 | 6.2 | -0.1 | -1.9 | -1.4
COCCn1c(SCC(=O)NCc2ccc3c(c2)OCO3)nnc1C(C)C | -3.2 | -18.1 | 1.0 | -1.6 | -0.2
Cc1cccc(NC(=O)Cn2cnc3sc(C)c(S(=O)(=O)N4CCC(C)CC4)c3c2=O)n1 | 2.3 | 31.6* | -0.5 | 2.6 | 21.6
Cc1ccc(S(=O)(=O)N(CC(=O)N2CCCCC2)c2cccc(C)c2)cc1 | -5.7 | 31.8* | 0.1 | -1.1 | -9.4
COc1ccc(-c2nc3cc(C)ccn3c2NC(=O)c2cccc(F)c2)cc1 | . | . | 0.7 | . | -5.2
COc1cc(C#Cc2c(-c3cncn3C)n(C)c3ccc(-c4cnc(N5CCOCC5)nc4)cc23)cc(OC)c1 | -6.5 | . | . | -1.7 | .
CC12C(=O)N(c3ccccc3C(=O)O)C(=O)C1C1C=CC2C1 (configuration not stated) | 11.3 | 36.2* | 3.7 | -0.9 | -7.9
COc1ccc(Br)cc1/C=N/NC(=O)CNC(=O)/C=C/c1ccccc1 | -40.7 | 76.3* | -0.4 | -1.6 | -26.1
COc1ccc(-c2[nH]ncc2/C=N/NC(=O)c2ccc(Br)cc2)c(OC)c1 | -9.6 | 48.3* | -0.7 | -7.0 | -26.8
CSCCC(NC(=O)c1ccco1)C(=O)O (configuration not stated) | -5.8 | -12.4 | 0.6 | -2.3 | 31.4*
O=C(Nc1ccc(F)c(F)c1)C1CCN(S(=O)(=O)c2cccc3nonc23)CC1 | 0.7 | -0.2 | -2.3 | -16.1 | 30.2*
